# From PubChem
# An excerpt weighted towards active compounds, which were near 3.7% of everything screened.
# VDR inhibitor = vitamin D3 receptor (human) inhibition; P11473; VDR-SRC2-3 peptide fluorescence polarization, 2 h; Potency, µM, without a hit: max response, negative = inhibition, most hits filed as inhibitors; 400,000 tested, 0.93% active; note: potency is the fitted concentration of half-maximal effect; % is set by controls: 0 for no effect and ±100 for the full control effect
# Target sequence (P11473 whole entry, looked up): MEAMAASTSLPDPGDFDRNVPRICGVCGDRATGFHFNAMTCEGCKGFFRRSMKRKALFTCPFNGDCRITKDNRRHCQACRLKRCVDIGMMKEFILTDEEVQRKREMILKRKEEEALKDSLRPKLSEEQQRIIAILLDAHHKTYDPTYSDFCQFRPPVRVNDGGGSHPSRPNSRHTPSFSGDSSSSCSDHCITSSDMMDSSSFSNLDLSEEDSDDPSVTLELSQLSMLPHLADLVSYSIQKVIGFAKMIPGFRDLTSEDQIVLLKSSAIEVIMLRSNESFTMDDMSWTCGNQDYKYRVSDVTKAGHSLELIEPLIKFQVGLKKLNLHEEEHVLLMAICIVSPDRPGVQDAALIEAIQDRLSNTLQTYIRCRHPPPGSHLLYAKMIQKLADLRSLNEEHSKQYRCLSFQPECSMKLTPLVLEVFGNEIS
#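 Compounds are added to VDR with labelled SRC2-3 coactivator peptide and held 2 h at room temperature. Inhibition of the VDR–peptide interaction is then read as a change in fluorescence polarization.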
# WRN helicase inh = blocks human WRN helicase | 360,000 tested, 0.46% active | Q14191 | AID 651768 | Potency, µM (top dose mostly 114 µM), without a hit: top-dose activity change, negative = inhibition, usual class: inhibitors | WRN helicase unwinding, fluorescent forked duplex, kinetic; note: potency is the fitted concentration of half-maximal effect; % is set by controls: 0 for no effect and ±100 for the full control effect; nearly all actives have a fitted effect of over 55% in size
#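 Kinetic red-fluorescence monitoring (525/598 nm) tracks WRN helicase activity after 100 nM fluorophore-quencher forked duplex and 2 mM ATP are added to 20 nM enzyme pretreated 15 min at room temperature with compound.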
# TCR act = T cell receptor activation. primary human leukocytes, anti-CD3, IL-2 HTRF, 48 h. Potency, µM (highest dose often 9.22 µM), without a hit: at the top dose activation of IL-2 secretion, actives largely listed as activators. 330,000 tested, under 10 active. AID 504894; note: % of control where 0% means no effect
#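 IL-2 produced over 48 hr by a-CD3 bead-stimulated primary human leukocytes exposed to compounds was detected with a homogeneous time-resolved FRET immunoassay, 665nm acceptor signal after 320nm excitation.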
# FEN1 inh = human FEN1 inhibition. P39748. Recombinant FEN1 flap cleavage, fluorescence, 15 min. Potency, µM (top dose mostly 114 µM), for the others: at the highest dose activity change, negative = inhibition, usual class: inhibitors. 390,000 tested, 0.35% active. AID 588795; note: potency is the fitted concentration of half-maximal effect; % is set by controls: 0 for no effect and ±100 for the full control effect; nearly all actives have a fitted effect of over 65% in size
#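 Potency values derive from four-parameter Hill fits of normalized qHTS data. The reaction used 10 nM FEN1 preincubated 15 min at room temperature with compound, then 50 nM DNA substrate, read at 0 and 15 min.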
# PLK1 PBD block = PLK1 (human) polo-box domain binding inhibition | Potency, µM, without a hit: max response, negative = inhibition, most hits filed as inhibitors | 360,000 tested, 2.8% active | P53350 | Plk1 PBD binding of FITC phosphopeptide, fluorescence polarization | AID 720504; note: potency is the fitted concentration of half-maximal effect; series mostly up to about 57 µM; % is set by controls: 0 for no effect and ±100 for the full control effect; nearly all actives have a fitted effect of over 65% in size
# PI5P4Ka inh = blocks human PI5P4K alpha kinase activity. PI5P4Kalpha enzyme, ADP-Glo luminescence, 60 min; stronger effect = lower value. max response, %. 330,000 tested, 1.2% active; active = max response of -50% or lower; inconclusive = between -30% and -50%; inactive = -30% or higher; note: value at the top dose of about 77 µM; % is set by controls: 0 for no effect and ±100 for the full control effect
#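 Reactions run in 0.038 M HEPES pH 7.4, 0.28 mM EGTA, 0.1% CHAPS and 5% DMSO, with PI5P4Kalpha, substrate, compound and 5 microM ATP final, one hour at room temperature. Readout is ADP-Glo luminescence.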
# USP1-UAF1 confirm = validation of human USP1/UAF1 inhibitors. shares compounds with VDR inhibitor. Potency, µM (doses to about 56.8 µM), for inactives: at the top dose activity change, negative = inhibition, actives largely listed as inhibitors. AID 540327. Ub-Rhodamine cleavage, fluorescence kinetic read. 50 tested, 50% active
# VDR inh confirm = inhibits human vitamin D receptor, primary hit validation | shares compounds with VDR inhibitor | VDR-coactivator inhibition assay, qHTS confirmation | 840 tested, 89% active | Potency, µM, hits mostly inhibitors | AID 602199; note: potency is the fitted concentration of half-maximal effect
# VDR FP = confirmation of human VDR-coactivator binding inhibitors, fluorescein label; AID 602200; shares compounds with VDR inhibitor; VDR-coactivator binding, fluorescein fluorescence polarization; 840 tested, 48% active; Potency, µM (titrated, usually from 57.1 µM), for inactives: at the highest dose activity change, negative = inhibition, usual class: inhibitors; note: potency is the fitted concentration of half-maximal effect
# VDR bla reporter = confirmation of human vitamin D receptor inhibitors in reporter cells | shares compounds with VDR inhibitor | VDR beta-lactamase reporter cells, FRET ratio; cells co-treated with VDR agonist LG190178 | Potency, µM (titrated, usually from 46.1 µM), inactives show at the highest dose activity change, negative = inhibition, hits mostly inhibitors | 840 tested, 23% active | AID 602202; note: potency is the fitted concentration of half-maximal effect; % is set by controls: 0 for no effect and ±100 for the full control effect
# VDR viability = cytotoxic in counter-screen for VDR inhibitors; shares compounds with VDR inhibitor; cytotoxicity counter-screen, cell viability, qHTS; Potency, µM (top dose mostly 48.3 µM), for the others: top-dose activity change, negative = cytotoxicity, most hits filed as cytotoxic; 840 tested, 18% active; AID 602204;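 note: potency is the fitted concentration of half-maximal effect; plate controls were DMSO for no effect and high-concentration cycloheximide for full effect; nearly all actives have a fitted effect of over 75% in size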
# Active calls of the source: *; ? = inconclusive; . = no result given; [ ] = another dose, or the depositor's remark. Unless noted, calls come from the whole dose curve; as a rule, active = well fitted curve in the direction sought with a large enough effect; inconclusive = small, poorly fitted or top-dose-only effect, or another doubt; inactive = no such curve, though single readings can be large; an effect the other way counts as inactive or inconclusive.
SMILES,VDR inhibitor,WRN helicase inh,TCR act,FEN1 inh,PLK1 PBD block,PI5P4Ka inh,VDR inh confirm,VDR FP,VDR bla reporter,VDR viability,others
CC(C)Oc1ccc(-c2nc(-c3cccnc3)no2)cc1,.,.,.,-15%,.,.,.,.,.,.,
O=C1NN(c2ccc(F)c(Cl)c2)C(=O)/C1=C\c1cccc(OC(=O)c2cccs2)c1,22µM*,50µM*,5%,-16%,1.1µM*,-82*,11*,?,-18%,-9%,
C=C1C=C(C(F)F)n2ncc(C(=O)N3CCc4ccccc4C3)c2N1,.,.,.,-2%,.,.,.,.,.,.,
O=C(N[C@@H](Cc1ccccc1)C(=O)CCl)OCc1ccccc1,5.6µM*,?,-11%,-1%,30µM*,1,.,.,.,.,USP1-UAF1 confirm=26µM*
COC(=O)c1cc(=O)n(Cc2ccco2)c(=Nc2ccc(F)c(Cl)c2)s1,?,-11%,-9%,-4%,-14%,-10,14*,13µM*,?,3%,
CC1=C(C(=O)OC2CCCCCC2)C(c2cccc(Cl)c2)CC(=O)N1 (stereo unspecified),?,.,.,13%,.,.,.,.,.,.,
CCOC(=O)c1c(C)[nH]c(C)c1S(=O)(=O)N(C)CC(=O)Nc1ccc(CC)cc1,-1%,.,.,-6%,.,.,.,.,.,.,
Cc1ccc(-c2nc(=Nc3c(C)cc(C)cc3C)sn2-c2ccccc2)cc1,?,.,.,-21%,.,.,.,.,.,.,
COc1ccccc1CCn1c(=O)c(-c2ccccc2)nc2cncnc21,-13%,.,.,.,.,.,.,.,.,.,
COc1ccc(/C=C2\C(=O)N(c3c(Cl)cc(Cl)cc3Cl)N=C2NC(=O)c2cccc([N+](=O)[O-])c2)cc1,?,-33%,2%[46.1 µM],0%,0.75µM*,-25,2.8*,1.3µM*,?,-14%,
Cc1ccccc1CS(=O)(=O)CC(O)CN1CCCC1=O (stereo unspecified),21%,-4%,0%,18%,1%,-2,.,.,.,.,
COC(=O)CSC1=NS(=O)(=O)c2ccccc21,32µM*,?,0%,0%,3µM*,-20,8.4*,?,18%,-4%,
CC1=C(C#N)C(c2ccccc2O)C(C#N)=C(C)N1,-20%,6%,.,-7%,-9%,1,.,.,.,.,
CC1CCc2nn(CC(=O)Nc3ccc(F)cc3F)cc2C1 (stereo unspecified),3%,-5%,2%,-3%,-8%,-1,.,.,.,.,
CCC1(c2ccccc2)NC(=O)N(CC(=O)N(C)CC(=O)Nc2ccc(F)c(F)c2F)C1=O (stereo unspecified),3%,-12%,-2%,-9%,-7%,-2,.,.,.,.,
COc1ccccc1-c1nnc2n1N=C(c1ccc(O)c(O)c1)CS2,4%,22µM*,6%,-6%,-10%,?,.,.,.,.,
Cc1cccc(-c2nc3scc(CCNS(=O)(=O)c4ccc(F)cc4C)n3n2)c1,13%,.,.,?,.,.,.,.,.,.,
O=C1Nc2ccccc2/C1=C\C(=O)c1ccccc1,?,-10%,6%,-15%,19µM*,1,8.9*,3.5µM*,?,?,
CN(C)[C@H]1C(=O)C(C(=O)NCN2CCCC2)=C(O)[C@]2(O)C(=O)C3=C(O)c4c(O)cccc4[C@@](C)(O)[C@H]3C[C@@H]12,32µM*,.,.,.,.,.,.,.,.,.,USP1-UAF1 confirm=?
O=[N+]([O-])c1ccc(Nc2ccccc2)c2nonc12,3%,-12%,1%,-17%,-8%,-26,.,.,.,.,
O=C(CSC1=NS(=O)(=O)c2ccccc21)Nc1ccccc1,16µM*,10%,-8%,17%,11µM*,-10,11*,-18%,-6%,-14%,
O=C(/C=C/c1cccnc1)c1ccc(F)c(F)c1,45µM*,-13%,-9%,0%,-16%,1,?,8.9µM*,?,?,
C=CCn1c(-c2cccc(Cl)c2)n[nH]c1=S,-1%,6%,-1%,-3%,-11%,-13,.,.,.,.,
N#Cc1c(SCC(=O)Nc2ccccc2C(F)(F)F)sc2c(O)cc(=O)[nH]c12,22%,-3%[11.6 µM],-1%,-20%,-17%,?,.,.,.,.,
O=C(O)C1CC=CC2CCN(C3CC3)C(=O)C21 (stereo unspecified),-3%,.,.,9%,.,.,.,.,.,.,
COC(=O)/C=c1/sc2nc3ccccc3n2c1=O,?,-7%,-2%,3%,2.7µM*,.,3.2*,2.8µM*,6%,5%,
CN(C(=O)CSc1nc2ccccc2n1Cc1cccc(C(F)(F)F)c1)c1ccccc1,-1%,.,.,-22%,.,.,.,.,.,.,
CN(Cc1ccc(F)cc1)S(=O)(=O)c1nnc(NC(=O)c2ccccc2Cl)s1,14%,.,.,9%,.,.,.,.,.,.,
O=C1/C(=C/c2ccncc2)CCC/C1=C\c1ccncc1,7.1µM*,?,2%,-8%,21µM*,-8,5.3*,3.5µM*,3.3µM*,21µM*,
